Data published in the supplement of paper PMC6555819.

What was measured:
Assay in all cases: PBM binding z-score (relative to random genomic background probes); higher = stronger binding; sequences stand for … in GC…GCGATTGACAGCGTAGAATGAAGG
[1] = tested on: RARb homodimer (NR concentration 270 nM)
Method in brief: (§1)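 Probes were double-stranded and carried 34-nt variable regions with direct-repeat seeds, single-nucleotide variants, half-site ablations and random human genomic background sequences, printed on custom Agilent 4×180K protein-binding microarrays. Arrays were incubated 1 h with ligand-free nuclear receptor dimers in PBS pH 7.4, 2% milk, 0.02% Triton X-100, 1 mM DTT, 0.2 mg/mL BSA and 0.4 mg/ml salmon testes DNA. Antibodies against each partner (one per run) detected binding, and scanned fluorescence was regression-normalized. Binding z-scores use the random background probes as reference.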

[2] = tested on: RARg:RXRa (NR concentration 270 nM, RXRa partner concentration 90 nM)
Method in brief: as §1

[3] = tested on: RARg homodimer (NR concentration 270 nM)
Method in brief: as §1

[4] = tested on: RXRa DBDmut IVT, anti-RXR (DBD mutation: RXRa K156A/R161A, NR concentration 90 nM)
Method in brief: as §1

[5] = tested on: RXRa homodimer (NR concentration 180 nM)
Method in brief: as §1

[6] = tested on: THRa:RXRa (NR concentration 90 nM, RXRa partner concentration 90 nM)
Method in brief: as §1

[7] = tested on: THRa homodimer (NR concentration 90 nM)
Method in brief: as §1

[8] = tested on: VDR homodimer (NR concentration 270 nM)
Method in brief: as §1

Sequence | PBM binding z-score [1] | PBM binding z-score [2] | PBM binding z-score [3] | PBM binding z-score [4] | PBM binding z-score [5] | PBM binding z-score [6] | PBM binding z-score [7] | PBM binding z-score [8]
CCAAACAGGTGAGAAGGTAACTCAGCCTCGATTA | 0.453 | 0.434 | 0.256 | -0.0242 | 0.335 | 0.199 | 0.0192 | -0.08
CCTCGGAGGACAACAGGAGTTCAGAGCTGCCAGA | 1.91 | 1.7 | 1.9 | 0.979 | 0.335 | 1.17 | -0.102 | 2.95
GCTCGGAGGACAAGGTCAGACCTTTGTCCGTAGA | 3.1 | 3.68 | 3.51 | 0.424 | 3.12 | 2.94 | 1.47 | 0.924
CCTATTAGTTGACCATAAGGGCGACCGAAGCTCG | 1.12 | 0.591 | 0.438 | 0.516 | 0.491 | 0.798 | 0.626 | 0.694
CCTTACGGGTCACTGCAGGTTATAGCATCGGAGT | 3.23 | 4.87 | 4.67 | 1.59 | 5.03 | 4.41 | 0.184 | 1.17
AGTCAAAGTTCGCTAGGTAACGTAAGATTCAGCT | 0.79 | 1.41 | 1.49 | 1.92 | 0.868 | 0.668 | -0.0669 | 0.872
ATCTCTAGCTAAAGTTCAGTGAAAGATCGATAGA | 2.45 | 1.76 | 2.45 | 0.982 | 1.11 | 0.511 | -0.124 | 1.9
ATCTCTAGGTAACAAGTTCACTGAAAGAGAGGAC | 2.61 | 2.27 | 2.04 | 1.69 | 1.87 | 2.12 | 1.03 | 3.99
TCTGCTAGGGCAACGATGGTCAGCTAATCTGCTA | 0.762 | 0.579 | 0.934 | -0.149 | -0.0028 | 0.381 | -0.978 | -0.735
CATAGAGGGTCAGCTAGGCCAGAGTAGGGACGGC | 3.06 | 3.83 | 4.33 | 0.356 | 3.3 | 2 | 0.171 | 0.395
CATACAGGGTCAGCTAGGCCAGAGTGGGGACGGC | 3.76 | 4.58 | 4.75 | 1.4 | 4.23 | 3.12 | 1.52 | 1.59
GGAACGAGGGGATTCGAGTTGATAGCATGGCGAT | -0.999 | -0.337 | -0.0526 | -0.0556 | -0.258 | 0.618 | -0.631 | 0.0927
TAGCCTAGGTCAGATCGGGCCAGCATACGCTATA | 2.06 | 2.68 | 3.52 | -0.834 | 1.72 | 4.27 | 0.0653 | -0.746
GGAACGAGGGCATTCGAGTTGATATCATGGCGAT | 0.726 | 1.25 | 1.52 | 2.79 | 0.858 | 3.38 | -0.359 | 2.91
TCTGCTAGGTCAGTTGGTTAGCTAACGAGCTGCC | 2.11 | 2.15 | 2.76 | 0.517 | 0.728 | 1.15 | -0.142 | -0.573
CCAGTCAGGTGAGAAGGTAACTCAGCCTCGATTA | 0.469 | 0.276 | 0.321 | -0.0426 | 0.153 | 1.11 | 0.512 | -0.271
ACTAGCAGGCCAAGGGTCACTCATGATTAGTCCG | 3.68 | 4.01 | 3.58 | 0.479 | 4.18 | 2.31 | 0.0224 | 1.07
CGTCCTAGGTCAAGGTCAGTGAAAGAGACTCGAA | 4.34 | 5.41 | 6.43 | 2.02 | 4.55 | 3.82 | 2.95 | 1.93
CGCCCAAGGTCAGAGAGGTCAGTGAATGCCGAGT | 5.43 | 6.31 | 6.93 | 3 | 5.42 | 4.15 | 2.33 | 5.31
CGTCAAAGTTCAACTAAGGTAACGTAAAGCACGC | 4.51 | 5.92 | 6.41 | 4.68 | 5.28 | 5.33 | 1.93 | 3.26
ATATGTAGGTTAGCTGGGGTCGTTCAGACTAGGC | 1.8 | 1.66 | 1.15 | 1.08 | 2.37 | 4.63 | 1.18 | 2.29
ATATGTAGATTAGCTGGGGTCATTCAGACTAGGC | 3.49 | 3.43 | 2.17 | 1.87 | 4.94 | 4.26 | 3.01 | 4.47
CGAACGAGCGCATGAGTTGATAGCAAATGCCGAT | -0.651 | -0.0221 | -0.247 | 0.162 | -0.236 | -0.516 | -0.891 | -0.0717
TCTAGTTGGTCACGGAGGTCACATACGACGGGTA | 4.57 | 4.42 | 4.92 | 1.16 | 4.57 | 3.68 | 2.58 | 2.84
ACTATTAGTGGACTTAGGGCAACCGATACGACGC | 0.427 | 0.269 | 0.779 | 0.397 | 0.286 | 1.17 | 0.136 | 0.0269
GCAGACAGGTGGAACGCAGGTAACTCAGGGTGGC | -0.721 | -0.378 | -0.569 | -0.849 | -0.144 | 0.751 | -0.601 | -0.591
CTCGAAAGGTCGTGCTCAGCTGAGTATACCAAAC | 2.34 | 4.28 | 3.82 | 2.32 | 4.89 | 2.19 | -0.199 | 0.89
CCTACTGGGCCATCAGGTCAGTGATATCAACGTT | 2.46 | 1.18 | 1.57 | -0.413 | 0.552 | 2.19 | 1.78 | 0.319
